Laboratory results reported in the supplement of paper PMC7595190.
Values without a mark were called inactive.

Experiments:
Experiment in all cases: CellTox Green cytotoxicity fluorescence relative to DMSO vehicle (fold of vehicle RFU); higher = more cell death (loss of membrane integrity), active = 2 or more
CMK = test system: CMK
Method in brief: (§1)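 CellTox Green reagent was added when MV4-11, CMK and Kasumi-1 cells were seeded at 4.0 × 10^4 cells per well, and single compounds from the Selleckchem apoptosis library were added at final 0.01, 0.1 and 1 µM in DMSO (vehicle 0.1% DMSO). Fluorescence at Ex 485 nm and Em 520 nm was read after 24, 48 and 72 h at 37 °C, 5% CO2. The reported cytotoxicity corresponds to loss of membrane integrity, given as fold of the DMSO vehicle.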

Kasumi-1 = test system: Kasumi-1
Method in brief: as §1

MV4-11 = test system: MV4-11
Method in brief: as §1

Compound | CellTox Green cytotoxicity fluorescence (CMK; 0.01 µM, 24 h) | CellTox Green cytotoxicity fluorescence (CMK; 0.01 µM, 48 h) | CellTox Green cytotoxicity fluorescence (CMK; 0.01 µM, 72 h) | CellTox Green cytotoxicity fluorescence (CMK; 0.1 µM, 24 h) | CellTox Green cytotoxicity fluorescence (CMK; 0.1 µM, 48 h) | CellTox Green cytotoxicity fluorescence (CMK; 0.1 µM, 72 h) | CellTox Green cytotoxicity fluorescence (CMK; 1 µM, 24 h) | CellTox Green cytotoxicity fluorescence (CMK; 1 µM, 48 h) | CellTox Green cytotoxicity fluorescence (CMK; 1 µM, 72 h) | CellTox Green cytotoxicity fluorescence (Kasumi-1; 0.01 µM, 24 h) | CellTox Green cytotoxicity fluorescence (Kasumi-1; 0.01 µM, 48 h) | CellTox Green cytotoxicity fluorescence (Kasumi-1; 0.01 µM, 72 h) | CellTox Green cytotoxicity fluorescence (Kasumi-1; 0.1 µM, 24 h) | CellTox Green cytotoxicity fluorescence (Kasumi-1; 0.1 µM, 48 h) | CellTox Green cytotoxicity fluorescence (Kasumi-1; 0.1 µM, 72 h) | CellTox Green cytotoxicity fluorescence (Kasumi-1; 1 µM, 24 h) | CellTox Green cytotoxicity fluorescence (Kasumi-1; 1 µM, 48 h) | CellTox Green cytotoxicity fluorescence (Kasumi-1; 1 µM, 72 h) | CellTox Green cytotoxicity fluorescence (MV4-11; 0.01 µM, 24 h) | CellTox Green cytotoxicity fluorescence (MV4-11; 0.01 µM, 48 h) | CellTox Green cytotoxicity fluorescence (MV4-11; 0.01 µM, 72 h) | CellTox Green cytotoxicity fluorescence (MV4-11; 0.1 µM, 24 h) | CellTox Green cytotoxicity fluorescence (MV4-11; 0.1 µM, 48 h) | CellTox Green cytotoxicity fluorescence (MV4-11; 0.1 µM, 72 h) | CellTox Green cytotoxicity fluorescence (MV4-11; 1 µM, 24 h) | CellTox Green cytotoxicity fluorescence (MV4-11; 1 µM, 48 h) | CellTox Green cytotoxicity fluorescence (MV4-11; 1 µM, 72 h)
CCCCCCCCCCCC1=C(O)C(=O)C=C(O)C1=O [Embelin] | 1.03 | 1.04 | 1.09 | 0.994 | 0.99 | 0.973 | 0.986 | 1.04 | 1.05 | 0.991 | 0.988 | 0.992 | 1.01 | 0.999 | 0.996 | 1.02 | 1.03 | 1.04 | 1.01 | 1 | 1 | 1 | 0.999 | 1 | 1.02 | 1 | 1.01
COc1cccc(-n2c(=O)[nH]c3cc(Cl)n(-c4ccc(-c5cccc(OC)c5O)cc4)c3c2=O)c1 | 0.99 | 0.943 | 1.27 | 0.996 | 0.985 | 0.962 | 0.95 | 0.915 | 0.832 | 0.97 | 0.973 | 1.13 | 0.99 | 0.989 | 0.991 | 0.947 | 0.91 | 0.877 | 0.975 | 0.924 |  | 0.975 | 0.966 | 0.959 | 1.01 | 1 | 1
O=C(O)CSc1cc(NS(=O)(=O)c2ccc(Br)cc2)c2ccccc2c1O | 0.973 | 0.966 | 0.955 | 0.961 | 0.961 | 0.969 | 0.984 | 1.03 | 1.03 | 1.05 | 0.997 | 1.01 | 0.985 | 0.972 | 0.997 | 0.98 | 1.03 | 1.08 | 0.99 | 0.983 | 0.99 | 0.988 | 0.985 | 0.989 | 0.983 | 0.997 | 1.03
C=CCc1cccc(/C=N/NC(=O)CN2CCN(Cc3ccccc3)CC2)c1O | 0.917 | 0.909 | 0.921 | 0.92 | 0.917 | 0.953 | 0.913 | 0.937 | 1.06 | 1 | 0.934 | 0.93 | 0.918 | 0.918 | 0.918 | 0.916 | 0.914 | 0.892 | 0.974 | 0.955 | 0.955 | 0.95 | 0.951 | 0.957 | 0.904 | 1.07 | 1.31
N#Cc1ccc(-c2c(-c3ncn[nH]3)sc(N3CCOCC3)c2C#N)c(F)c1 | 0.974 | 0.999 | 1.04 | 0.969 | 0.994 | 0.919 | 1.03 | 1.13 | 0.932 | 0.959 | 0.958 | 0.957 | 0.991 | 1.05 | 1.05 | 0.985 | 1.3 | 1.41 | 0.973 | 0.967 | 0.969 | 0.972 | 0.993 | 0.991 | 1.01 | 1.13 | 1.13
COCC[n+]1c2c(n(Cc3cnccn3)c1C)C(=O)c1ccccc1C2=O [Sepantronium Bromide] | 0.916 | 0.91 | 0.922 | 0.955 | 1.02 | 0.927 | 1.06 | 1.53 | 1.41 | 1.02 | 1.03 | 1.11 | 1.08 | 1.41 | 1.57 | 1.5 | 2.08 (active) | 2.15 (active) | 0.95 | 0.938 | 0.957 | 1.02 | 1.83 | 2.14 (active) | 1.35 | 2.26 (active) | 2.48 (active)
CC1(C)CCC(c2ccc(Cl)cc2)=C(CN2CCN(c3ccc(C(=O)NS(=O)(=O)c4ccc(N[C@H](CCN5CCOCC5)CSc5ccccc5)c(S(=O)(=O)C(F)(F)F)c4)cc3)CC2)C1 [Navitoclax] | 0.932 | 0.931 | 0.932 | 1.24 | 1.36 | 1.36 | 1.62 | 2.39 (active) | 2.07 (active) | 1.04 | 1 | 1.05 | 1.22 | 1.53 | 1.7 | 1.57 | 2.07 (active) | 2.11 (active) |  |  |  |  |  |  |  |  | 
C=CC(=O)N1CCC(Oc2cc3c(Nc4ccc(Cl)c(Cl)c4F)ncnc3cc2OC)CC1 [Poziotinib] | 1.02 | 1.01 | 1.02 | 1.03 | 1.02 | 1.02 | 0.999 | 1 | 0.915 | 0.992 | 0.982 | 0.982 | 1.03 | 1.02 | 1.02 | 0.994 | 1 | 1.04 | 0.975 | 0.986 | 0.988 | 1.02 | 1.02 | 1.03 | 1.01 | 1.03 | 1.09
C[C@H]1Oc2cc(cnc2N)-c2c(nn(C)c2C#N)CN(C)C(=O)c2ccc(F)cc21 | 0.989 | 0.966 | 0.982 | 0.951 | 0.957 | 0.948 | 1 | 1.05 | 1.07 | 1.05 | 1.01 | 1.01 | 1.01 | 0.988 | 0.997 | 0.922 | 0.929 | 0.914 | 0.984 | 0.959 | 0.958 | 0.992 | 0.992 | 0.992 | 0.964 | 0.976 | 0.975
CCCCNc1ncc2c(-c3ccc(CN4CCN(C)CC4)cc3)cn([C@H]3CC[C@H](O)CC3)c2n1 | 0.987 | 0.978 | 1 | 1.07 | 1.31 | 1.32 | 1.13 | 1.75 | 1.98 | 1.06 | 1.01 | 1.02 | 1.05 | 1.18 | 1.32 | 1.1 | 1.62 | 1.93 |  |  |  |  |  |  |  |  | 
Nc1cccc2c1CN(C1CCC(=O)NC1=O)C2=O (stereo not given) [Lenalidomide] | 0.938 | 0.942 | 0.905 | 0.932 | 0.929 | 0.898 | 0.948 | 0.969 | 0.783 | 0.986 | 0.897 | 0.88 | 0.951 | 0.933 | 0.915 | 0.986 | 1 | 0.982 |  |  |  |  |  |  |  |  | 
FC(F)(F)c1ccc(CNc2ccc(Cc3c[nH]c4ncc(Cl)cc34)cn2)cn1 [Pexidartinib] | 1.01 | 1 | 0.979 | 0.99 | 1 | 0.967 | 0.964 | 0.989 | 0.967 | 0.99 | 0.998 | 0.956 | 1 | 1 | 1.03 | 1.04 | 1.12 | 1.2 |  |  |  |  |  |  |  |  | 
CCO[C@@H]1OC(=O)C[C@@H]1NC(=O)[C@@H]1CCCN1C(=O)[C@@H](NC(=O)c1ccc(N)c(Cl)c1)C(C)(C)C | 0.989 | 0.988 | 1 | 0.971 | 0.981 | 0.995 | 0.96 | 0.975 | 1.03 | 0.954 | 0.953 | 0.948 | 0.98 | 0.961 | 0.948 | 0.997 | 1.02 | 1.03 |  |  |  |  |  |  |  |  | 
